# CYP2C19 activ: cytochrome P450 2C19 (human) activation; P33261; recombinant CYP2C19, luciferin-H EGE luminescence; active compounds read high; 0 = fully inhibited enzyme, 1 = untreated enzyme; activation factor at 5 µM; 96,000 tested, under 10 active; AID 1025;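 active means activation factor of at least 2 at 5 µM in the primary screen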;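 further: 0 = wells with 2.5 mM tranylcypromine and 1 = vehicle-only wells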
# Target sequence (P33261 whole entry, looked up): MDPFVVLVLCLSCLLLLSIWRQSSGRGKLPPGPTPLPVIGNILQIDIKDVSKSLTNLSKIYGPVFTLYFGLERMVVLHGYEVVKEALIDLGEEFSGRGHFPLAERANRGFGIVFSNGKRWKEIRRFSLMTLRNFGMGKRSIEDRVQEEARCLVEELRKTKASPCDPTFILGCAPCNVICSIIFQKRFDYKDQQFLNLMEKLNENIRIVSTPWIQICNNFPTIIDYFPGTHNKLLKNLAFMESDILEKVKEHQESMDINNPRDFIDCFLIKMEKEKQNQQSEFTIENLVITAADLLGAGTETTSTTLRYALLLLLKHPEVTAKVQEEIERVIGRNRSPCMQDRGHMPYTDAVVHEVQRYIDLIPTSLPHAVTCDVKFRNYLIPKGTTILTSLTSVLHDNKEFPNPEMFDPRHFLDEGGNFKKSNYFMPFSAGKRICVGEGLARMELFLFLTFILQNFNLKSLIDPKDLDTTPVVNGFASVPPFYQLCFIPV
# CYP2C9 activ: increases human cytochrome P450 2C9 activity | recombinant CYP2C9, luciferin-H conversion, luminescence; active compounds read high; factor 1 = untreated enzyme, 0 = blocked | activation factor at 5 µM | P11712 | AID 1024 | 96,000 tested, 1.4% active;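 active means activation factor of 2 or more for CYP2C9 at a 5 µM dose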;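 further: 0 = sulfaphenazole-blocked wells and 1 = vehicle-only wells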
# CYP2C19 inhib: inhibitors of human CYP2C19 | P33261 | CYP2C19 Supersomes, luciferin-H EGE luminescence, 30 min | inhibition, % at 5 µM | 96,000 tested, 21% active | AID 778;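 active means CYP2C19 inhibition above a set limit at 5 µM in the primary screen, cut at about 50% in these data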;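 further: plate controls were negative control wells for no effect and 2.5 mM tranylcypromine positive control for full effect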
# MRP reversal: MRP-mediated drug resistance reversal | H69AR cells + 2 uM doxorubicin, CellTiter-Glo, 72 h | differential viability (reversal), % at 10 µM | 85,000 tested, 0.04% active | AID 602;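 active means viability drop by adding the cancer drug above about 55%, with treated viability meeting a 40% cutoff, limit read from the data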;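 further: viability without doxorubicin minus viability with 2 µM doxorubicin for each compound; larger differential means the compound sensitizes cells more to doxorubicin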
# CYP2C9 inhib: inhibitors of human CYP2C9. P11712. CYP2C9 Supersomes, luciferin-H conversion, luminescence. inhibition, % at 5 µM. 96,000 tested, 20% active. AID 777;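 active means blocking of liver enzyme CYP2C9 beyond about 50% at 5 µM, limit read from the data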
# MRP-1 activ: activates MRP-1; AID 799; viability increase, % at 10 µM; H69AR cells + doxorubicin, viability rescue, CellTiter-Glo; 140,000 tested, 0.61% active;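 active means viability gain under doxorubicin at or above a set limit, the compound median plus 3 SD, cut at about 4.7% in these data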;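 further: MRP-1 overexpressing cells given doxorubicin 25 µM after compound pretreatment; 18-22 h compound pretreatment then 72 h with doxorubicin before readout; 0% = doxorubicin-only wells and 100% = vehicle-treated cells without doxorubicin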
# Starred values were filed as active, the others as inactive; . = no result given. Shown are actives, neighbours in structure and some others; about 21% of the full set was active somewhere.
SMILES,CYP2C19 activ,CYP2C9 activ,CYP2C19 inhib,MRP reversal,CYP2C9 inhib,MRP-1 activ
COc1nc(Nc2ccc(C(C)=O)cc2)nc(OC)n1,0.5,0.5,51*,.,51*,-2
CCOC(=O)c1cnc(-c2ccccc2)nc1N(C)C,0.8,0.8,24,-7,19,-2
CCC(=O)n1nc(-c2ccc(OC)cc2)nc1SC,.,.,.,13,.,-1
Cc1ccc(CSc2nc3sc(C)c(C)c3c(=O)n2Cc2ccco2)cc1,0.6,0.5,35,.,49,0
COc1cccc(/C=C/C(=O)OCC(=O)NCc2ccco2)c1,.,.,.,.,.,-1
CCC1CCc2c(sc(NC(=O)c3ccco3)c2C(N)=O)C1 (stereo not given),.,.,.,-23,.,-2
COc1ccc(C(=O)COC(=O)[C@H](C)Nc2ccc(C(F)(F)F)cc2[N+](=O)[O-])cc1,0.7,0.2,29,-1,75*,0
O=C(c1ccc(Cn2cc(Br)cn2)o1)N1N=C(C(F)F)CC1(O)C(F)F (stereo not given),0.3,0.1,74*,.,93*,-1
CCOc1cccc(NC(=O)c2ccc(S(=O)(=O)N3CCCC3)cc2)c1,.,.,.,2,.,.
CS(=O)(=O)Nc1ccc(S(=O)(=O)Nc2nccs2)cc1,1,0.7,-3,-8,29,0
CCCCOC(=O)C1=C(C)Nc2ncnn2C1c1cccc(OC)c1OC (stereo not given),0.2,0.4,82*,14,58*,-1
O=C(NCc1ccc(Cl)cc1Cl)C1CCN(S(=O)(=O)c2ccc3c(c2)OCCCO3)CC1,.,.,.,.,.,2
CCOC(=O)C(C)Sc1ncc(-c2ccc(Cl)cc2)cn1 (stereo not given),0.8,0.8,18,.,16,0
COc1ccc2c(c1)CCc1sc(NC(=O)c3ccc(C)cc3)nc1-2,1,1,1,6,2,4.9*
Cc1c(N/C(=N/S(=O)(=O)c2ccccc2)c2ccc(Cl)cc2)c(=O)n(-c2ccccc2)n1C,.,.,.,.,.,0
O=C(NC1CCCCC1)C(c1cccs1)N(C(=O)Cc1c[nH]c2ccccc12)c1ccc(F)cc1 (stereo not given),0.3,0.5,68*,.,48,-5
O=c1c2ccccc2sn1-c1ccc(S(=O)(=O)N2CCCCC2)cc1,.,.,.,0,.,.
COc1ccc(C2=NN(C(=O)c3cccs3)C(c3ccc(OC)cc3)C2)cc1 (stereo not given),.,.,.,.,.,7.5*
CCOC(=O)c1c(NC(=O)C2=C(C)NC(=S)NC2c2ccc(CC)cc2)sc(C)c1C (stereo not given),.,.,.,.,.,-2
COC(=O)C1CSC(C(=O)OC)N1C(=O)Nc1ccc(Cl)cc1 (stereo not given),0.3,0.9,69*,.,12,-1
COCCn1c(SCC(=O)N2CCc3ccccc3C2)nc2ccccc2c1=O,.,.,.,.,.,-2
CC1=C(C(=O)Nc2cc(C)ccn2)C(c2ccc(C)cc2)C2=C(CCCC2=O)N1 (stereo not given),0.8,0.8,19,-5,24,-3
O=C(COC(=O)c1c(Cl)ccc(Cl)c1Cl)NC(=O)NCc1ccccc1,.,.,.,.,.,2
O=C(O)CCNc1cc2ccccc2cc1C(=O)O,0.9,0.9,12,23,8,0
CCCc1nc2c(o1)CC(CC(C)SCC)CC2=O (stereo not given),0.5,0.6,51*,3,42,-1
SMILES,CYP2C19 activ,CYP2C9 activ,CYP2C19 inhib,MRP reversal,CYP2C9 inhib,MRP-1 activ
C/C(=N\NC(=O)CSc1nnc(C)s1)c1ccc(Cl)cc1,.,.,.,.,.,3
COc1ccc(C2c3c(oc4ccc(F)cc4c3=O)C(=O)N2CCN2CCOCC2)cc1OC (stereo not given),.,.,.,12,.,.
CC(C)OC(=O)C1C(=O)CC(C)(O)C(C(=O)OC(C)C)C1c1ccc(F)cc1 (stereo not given),0.2,0.7,77*,-13,26,-2
CC1(C)CC2(CC(c3cccs3)c3cc(Cl)c(O)cc3O2)NC(=S)N1 (stereo not given),0.9,0.8,8,.,19,-4
COc1ccccc1C(=O)n1nc(-c2ccco2)nc1N,0.4,0.9,57*,10,11,1
Cc1ccc2ccccc2c1Cn1c(-n2ccnc2)nc2c1c(=O)n(C)c(=O)n2C,0.4,0.5,58*,-2,47,0
CCn1c(SCC(=O)NC(C)C)nnc1-c1cccs1,0.9,1,12,-10,-2,-1
O=C(Cn1cc2c(n1)CCCC2)Nc1ccccc1Cl,0.9,0.8,12,1,19,-1
COC(C#CCCN(C)C)(c1ccccc1)c1ccccc1,.,.,.,.,.,-2
CCc1cc(OCCN2C(=O)NC(C)(C)C2=O)ccc1Cl,0.3,0.6,74*,1,42,-2
COc1cccc(C(=O)NC2CC3CCCC(C2)N3CC(=O)Nc2ccc(N(C)C)cc2)c1 (stereo not given),0.6,0.2,38,-4,79*,-1
O=C(CSc1nc2ccccc2c(=O)n1Cc1ccc(C(=O)NC2CC2)cc1)NCc1ccco1,0.7,0.5,35,-14,53*,-1
CC(=O)N1CCC(N(C(=O)Nc2c(F)cccc2F)C(C)C)CC1,1.2,1.1,-16,4,-14,-1
O=C(CSc1ccccn1)c1ccc(F)cc1,0.6,1,41,4,3,1
Cc1ccc(-c2noc(CSc3nnc(Cc4ccccc4)n3-c3cccc(C)c3)n2)cc1,0.2,0.5,82*,-16,45,-4
CC(OC(=O)CCc1nc2ccccc2c(=O)[nH]1)C(=O)c1ccc(C(C)(C)C)cc1 (stereo not given),.,.,.,.,.,-2
COc1cccc(C2C(C(=O)c3ccco3)=C(O)C(=O)N2CCCN2CCOCC2)c1OC (stereo not given),.,.,.,7,.,.
O=C(NC1CC2CCCC(C1)N2S(=O)(=O)c1ccccc1)c1ccccc1 (stereo not given),0.4,0.7,63*,-6,32,-1
O=C(CC1(O)C(=O)Nc2cc(Cl)cc(Cl)c21)c1ccncc1 (stereo not given),.,.,.,.,.,0
Clc1ccc(CNCc2cccs2)c(Cl)c1,.,.,.,.,.,1
COc1ccccc1C(=O)OCc1c(F)cccc1Cl,0.3,3.4*,73*,.,-237,0
COc1ccc(-c2nnn(CC(=O)NC3CCCc4ccccc43)n2)cc1OC (stereo not given),0.4,1,64*,-13,1,.
O=C(CN1CCC(C(=O)c2ccc3c(c2)OCCO3)CC1)NC1CCCC1,0.2,0.8,84*,16,16,-1
Cc1ccc(C(=O)c2coc3cc([N+](=O)[O-])c(O)c([N+](=O)[O-])c23)cc1,.,.,.,.,.,-2
COc1ccc(N/C(N)=N/c2nc(CSc3ccc(Cl)cc3)cc(=O)[nH]2)cc1,0.3,0.5,66*,0,49,-2
SMILES,CYP2C19 activ,CYP2C9 activ,CYP2C19 inhib,MRP reversal,CYP2C9 inhib,MRP-1 activ
Cc1ccc(C)c(NC(=O)CSc2ccc(-c3ccco3)nn2)c1,.,.,.,.,.,0
CCOc1ccccc1NC(=O)CSc1ccccc1,0.5,3.6*,51*,.,-257,-1
O=C(c1cc(-c2cccs2)on1)N1CCN(c2ccc(F)cc2)CC1,0.9,0.8,12,0,22,-1
COc1ccc(-c2nc(C#N)c(N3CCc4ccccc4C3)o2)cc1OC,0.4,0.8,55*,-4,23,0
CC(=O)Nc1ccc(NC(=O)COC(=O)Cc2cccs2)cc1,0.9,0.9,11,-1,10,-1
CCOc1ccc(-c2noc(-c3ccncc3)n2)cc1OCC,0.3,0.2,70*,-7,80*,-1

# Screening data: PubChem, several laboratories
